Experimental data from PubChem BioAssay (NCI).
This is part of a sample that, as a whole, favours compounds with a hit. Of some 83,000 tested, about 20% had one in any assay.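 Method: cells in 96-well plates; compound added at one concentration; 48 h incubation; percent growth measured; values under 10 scored active.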 The source made the active and inactive calls.

Experiments:
Assay in all cases: NCI-60 one-dose screen, 48 h (100 = growth as untreated, 0 = no growth, -100 = all killed)
[1] = tested on: HT29 colon; details: 10 µM unless noted
[2] = tested on: SNB-75 CNS; details: 10 µM unless noted
[3] = tested on: SNB-19 CNS; details: 10 µM unless noted
[4] = tested on: U251 CNS; details: 10 µM unless noted
[5] = tested on: PC-3 prostate; details: 10 µM unless noted
[6] = tested on: SK-MEL-5 melanoma; details: 10 µM unless noted
[7] = tested on: UACC-62 melanoma; details: 10 µM unless noted
[8] = tested on: LOX IMVI melanoma; details: 10 µM unless noted
[9] = tested on: SK-MEL-28 melanoma; details: 10 µM
[10] = tested on: SK-MEL-2 melanoma; details: 10 µM unless noted
[11] = tested on: EKVX NSCLC; details: 10 µM unless noted
[12] = tested on: SN12C renal; details: 10 µM unless noted
[13] = tested on: UO-31 renal; details: 10 µM unless noted
[14] = tested on: TK-10 renal; details: 10 µM unless noted
[15] = tested on: ACHN renal; details: 10 µM unless noted
[16] = tested on: CAKI-1 renal; details: 10 µM unless noted
[17] = tested on: A498 renal; details: 10 µM unless noted
[18] = tested on: MOLT-4 leukemia; details: 10 µM unless noted
[19] = tested on: SR leukemia; details: 10 µM unless noted
[20] = tested on: CCRF-CEM leukemia; details: 10 µM unless noted

Measured: growth

COC(=O)/C(=C\c1c(C)[nH]c2ccccc12)S(=O)(=O)c1ccccc1
active: [1] 9.54% | [2] -8.87% | [5] -1.81% | [17] -3.18%
inactive: [3] 19.1% | [4] 25.7% | [6] 34.1% | [7] 53.8% | [8] 15.6% | [9] 16.6% | [10] 23.9% | [11] 61.3% | [12] 39.7% | [13] 23.8% | [14] 46.8% | [15] 49.1% | [16] 27% | [18] 15.5% | [19] 27.2%

CCCCN1CCN(c2ccc3nc(-c4ccc5nc(-c6ccc(OC)c(OC)c6)[nH]c5c4)[nH]c3c2)CC1
inactive: [5] 14.3% | [11] 38.8% | [13] 50.7% | [14] 14.9%
active: [1] 5.94% | [2] 6.59% | [3] 0.577% | [4] -45.3% | [6] -34.4% | [7] -58.5% | [8] -81.4% | [9] -71.2% | [10] -51.2% | [12] 7.75% | [15] 2.47% | [16] 2.32% | [20] 3.3% | [18] -14.3% | [19] -6.6%

COC(=O)c1c2c(c(C)[n+]([O-])c1C)C(=O)C=C(NCc1ccc(F)c(F)c1)C2=O
inactive: [19] 10.5%
active: [1] 1.02% | [2] -96.7% | [3] -67.2% | [4] -31.9% | [5] 3.37% | [6] -100% | [7] -83.9% | [8] -72.7% | [9] -19.3% | [10] -50.1% | [11] -82.1% | [12] -93.7% | [13] -71.5% | [14] 3.98% | [15] -78.2% | [16] -10.6% | [20] 5.3% | [18] -26.5%

Nc1nc2c(ncn2[C@@H]2O[C@H](CS)[C@@H](O)[C@H]2O)c(=O)[nH]1
inactive: [1] 99.9% | [2] 92.6% | [3] 95.3% | [4] 99.3% | [5] 101% | [6] 97% | [7] 93.6% | [8] 96.9% | [9] 98.6% | [10] 120% | [11] 95.8% | [12] 97.2% | [13] 93% | [14] 96.3% | [15] 99.8% | [16] 94.5% | [17] 99.9% | [20] 100% | [18] 99% | [19] 101%

CSc1nc2c(c(=O)[nH]1)N=C1c3ccccc3C(=O)C1C(c1ccc(F)cc1)N2 (stereo unspecified)
inactive: [1] 18% | [2] 26.8% | [3] 61.6% | [4] 58.8% | [5] 69.3% | [6] 39.8% | [7] 43.1% | [8] 62% | [9] 83.5% | [10] 72.1% | [11] 74.8% | [12] 87.7% | [13] 62.8% | [14] 78.2% | [15] 59.1% | [16] 25.8% | [17] 88.2% | [20] 52.5% | [18] 76% | [19] 31.5%

COc1cc(CNC(=O)Cc2ccccc2)ccc1OCc1cn(-c2ccc(F)cc2)nn1
inactive: [1] 111% | [2] 91.7% | [3] 103% | [4] 97.3% | [5] 98.5% | [6] 89.1% | [7] 85.3% | [8] 99.6% | [9] 103% | [10] 101% | [11] 94.2% | [12] 93.1% | [13] 80.7% | [14] 112% | [15] 94.9% | [16] 91.2% | [20] 100% | [18] 114% | [19] 106%

CN1CCN(Cc2ccc(NC(=O)c3[nH]ncc3Nc3cc(OC4CCCC4)ncn3)cc2)CC1
active: [5] 8.34% | [15] 8.8% | [20] 5.67% | [18] 5.56% | [19] 4.42%
inactive: [1] 14.3% | [2] 61.7% | [3] 59.8% | [4] 41.1% | [6] 14.5% | [7] 29.2% | [8] 17.9% | [9] 53.1% | [10] 49.4% | [11] 60.1% | [12] 24.9% | [13] 25.8% | [14] 88.3% | [16] 19.2% | [17] 49.6%

Cn1c(/C=C(\C#N)c2cccc(C(F)(F)F)c2)nc2c(N3CCOCC3)nc(Cl)nc21
active: [1] -41.5% | [2] -22.7% | [4] 2.31% | [5] -42.6% | [6] 9.34% | [7] -81.1% | [8] -87.9% | [9] -87.2% | [10] -21.2% | [11] -76.2% | [12] -0.107% | [13] -100% | [14] -67% | [15] -100% | [16] -94% | [20] 4.85% | [18] -14.3%
inactive: [3] 56.3% | [17] 10.8% | [19] 10.3%
